Drawing on PubChem BioAssay (Tox21), this text covers Potency for eight molecules.

Experiment [1] in a line: Nuclear factor erythroid 2-related factor 2/antioxidant responsive element (Nrf2/ARE) small molecule agonists: qHTS cell viability counter screen in human keratinocytes (AID 1919968; active = well fitted curve in the direction sought with a large enough effect in the repeat runs; an effect the other way counts as inactive or inconclusive; note: nearly all actives have a fitted effect of over 55% in size). In a few lines: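 Cytotoxicity was multiplexed with the Nrf2/ARE luciferase assay in the same wells. Stably transfected HaCaT keratinocytes were treated with test compounds for 23 h at 37 C. Cell viability was then measured by CellTiter-Fluor fluorescence.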

Experiment [2] in a line: Nuclear factor erythroid 2-related factor 2/antioxidant responsive element (Nrf2/ARE) small molecule agonists: luciferase reporter gene qHTS assay in human keratinocytes (AID 1919969). Note: nearly all actives have a fitted effect of over 35% in size. Note: potency is the fitted concentration of half-maximal effect.
Experiment [3] has as its target Gonadotropin-releasing hormone receptor (Homo sapiens) (UniProt P30968). In words: Human gonadotropin-releasing hormone receptor (GnRHR) small molecule agonists, calcium flux assay in GnRHR-HEK293 cells (AID 1920063). Note: nearly all actives have a fitted effect of over 35% in size. In a few lines:
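Agonist activity was measured as intracellular calcium flux in HEK293 cells engineered to stably express human GnRHR. After dye loading for 1 hour at 37 C, compounds in DMSO were added and fluorescence was followed for 3 minutes.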

The target in experiment [4] is KiSS-1 receptor (Homo sapiens) (UniProt Q969F8). The experiment can be described thus: Human kisspeptin (KISS1R) small molecule agonists, calcium flux assay in KISS1R-HEK293 cells (AID 1920064; active = well fitted curve in the direction sought with a large enough effect in the repeat runs; an effect the other way counts as inactive or inconclusive). In a few lines: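 Agonist activity is monitored as intracellular calcium rise in engineered HEK293 cells carrying human KISS1R. Cells are dye-loaded for 1 h at 37 C before compound addition, and fluorescence is recorded for 3 min.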

Experiment [5] in a line: G protein-coupled receptor (GPCR) small molecule agonists, calcium flux assay: HEK293 wild type cell line counter screen (AID 1920065). In a few lines: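 Seed cells, incubate 18 h (37 C, 5% CO2); add calcium dye, 1 h at 37 C; pin-transfer compounds, ATP control or DMSO; read fluorescence 480/540 nm each second for 3 min.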
Experiment [6] can be described thus: p53 small molecule agonists, cell-based qHTS assay with rat liver microsomes (AID 1963578). In a few lines: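 Fluorescence from a beta-lactamase reporter under a p53 response element was measured after cells had been incubated 16 h at 37 C with test compound and rat liver microsomes plus NADPH (0.5 mg/mL final each).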
On the technique in general: qHTS replaces the single test concentration by a dilution series.

Experiment [7] in a line: p53 small molecule agonists, cell-based qHTS assay with human liver microsomes: qHTS cell viability counter screen (AID 1963579). Note: nearly all actives have a fitted effect of over 45% in size. Note: potency is the fitted concentration of half-maximal effect. In outline: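 Seed p53RE-bla cells at 4,000 per well; incubate 5 h at 37 C; add compound, human liver microsomes and NADPH; incubate 16 h at 37 C; add CellTiter-Glo; after 30 min at room temperature, read luminescence.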
The nature of experiment [8]: p53 small molecule agonists, cell-based qHTS assay with rat liver microsomes: qHTS cell viability counter screen (AID 1963580). Note: nearly all actives have a fitted effect of over 45% in size. In a few lines:
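Counter screen for cytotoxicity under metabolic activation: rat liver microsomes and NADPH, 0.5 mg/mL final each, added with compounds to p53RE-bla HCT-116 cells; 16 h at 37 C, then ATP luminescence read.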

Experiment [9] in a line: p53 small molecule agonists, cell-based qHTS assay: qHTS cell viability counter screen (AID 1963581). Note: nearly all actives have a fitted effect of over 45% in size. In a few lines:
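Viability was counter-screened in parallel with the p53 agonist reporter by measuring intracellular ATP luminescence in the same HCT-116 p53RE-bla wells after 16 h compound treatment at 37 C.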

Experiment [10] can be described thus: p53 small molecule agonists, cell-based qHTS assay (AID 1963582; active = well fitted activation curve with a large enough effect in the signal ratio in the repeat runs, not every such curve was filed as active; the % refers to the signal ratio). In a few lines: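 Cells carrying a p53-responsive bla reporter are treated with test compounds for 16 h at 37 C; beta-lactamase activity is then detected with LiveBLAzer B/G FRET substrate after 2 h at room temperature.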
In experiment [11] the target is 5-hydroxytryptamine receptor 2A (Homo sapiens) (UniProt P28223). In words: 5-hydroxytryptamine receptor 2A (HTR2A) small molecule antagonists, cell-based qHTS assay (AID 1963586). Note: nearly all actives have a fitted effect of over 45% in size. Note: potency is the fitted concentration of half-maximal effect. In a few lines:
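CHO cells stably expressing human HTR2A were plated for 18 h at 37 C, then loaded with calcium dye for 1 h. Compounds were preincubated 5 min at room temperature before DOI (4 nM solution) was added. Kinetic fluorescence was read for 3 min.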

Experiment [12] shares this target. In words: 5-hydroxytryptamine receptor 2A (HTR2A) small molecule agonists, cell-based qHTS assay (AID 1963587). Note: nearly all actives have a fitted effect of over 30% in size. Note: potency is the fitted concentration of half-maximal effect. In a few lines:
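HTR2A-CHO cells, plated 18 h at 37 C/5% CO2, dye-loaded 1 h at 37 C; compounds in DMSO added by pin tool (agonist mode). Intracellular calcium flux read as kinetic fluorescence on FDSS over 2 min at 1 s intervals.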

In experiment [13] the target is Muscarinic acetylcholine receptor M1 (Homo sapiens) (UniProt P11229). In words: Cholinergic receptor muscarinic 1 (CHRM1) small molecule antagonists, cell-based qHTS assay (AID 1963588). Note: nearly all actives have a fitted effect of over 40% in size. In a few lines:
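Compounds were tested at 15 concentrations in three independent runs. Dye-loaded CHRM1-CHO cells were exposed 5 min at room temperature before stimulation by acetylcholine added at 50nM. Intracellular calcium was read kinetically on FDSS for 3 min.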

For experiment [14] the target is unchanged. The experiment can be described thus: Cholinergic receptor muscarinic 1 (CHRM1) small molecule agonists, cell-based qHTS assay (AID 1963589). Note: nearly all actives have a fitted effect of over 35% in size. In outline: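 Cells were plated and incubated 18 h at 37 C/5% CO2, loaded with calcium dye for 1 h at 37 C, then treated with compounds in DMSO. Fluorescence was recorded kinetically at 1 sec intervals.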
The nature of experiment [15]: cAMP Responsive Elements (CRE) small molecule agonists, cell-based qHTS assay (AID 1963590). In outline: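 Cells carrying a CRE-driven beta-lactamase reporter (HEK 293T) are seeded, incubated overnight (18 h), and treated with test compounds for 3 h at 37 C; reporter activity is then detected with a FRET substrate after 2 h at room temperature.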
Experiment [16] in a line: cAMP Responsive Elements (CRE) small molecule antagonists, cell-based qHTS assay (AID 1963591; active = well fitted inhibition curve with a large enough effect in the signal ratio in the repeat runs, not every such curve was filed as active; the % refers to the signal ratio). In a few lines: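 Cells (CRE-bla HEK 293T, DMEM with 10% dialyzed FBS and 25 mM HEPES) are seeded and incubated 18 h. Compounds are added with NKH477 agonist at 0.25 uM final for 3 h, then FRET substrate for 2 h.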
In experiment [17] the target is Beta-2 adrenergic receptor (Homo sapiens) (UniProt P07550). The experiment can be described thus: Adrenergic beta2 receptor (ADRB2) small molecule antagonists, cell-based qHTS assay (AID 1963592). Note: series mostly up to about 92 µM; nearly all actives have a fitted effect of over 50% in size. In outline:
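Assay format: CHO-ADRB2 cells, 18-20hr seeding at 37C/5% CO2, then compound plus 1nM isoproterenol agonist mix for 0.5hr RT. Homogeneous time-resolved fluorescence cAMP detection after 1hr, expressed as 665/615 nm ratio.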

The target of experiment [18] is D(2) dopamine receptor (Homo sapiens) (UniProt P14416). The experiment can be described thus: Dopamine D2 receptor (DRD2) small molecule agonists, cell-based qHTS assay (AID 1963594). Note: nearly all actives have a fitted effect of over 35% in size. In a few lines: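 HEK293 cells stably expressing DRD2 were cultured 24 h at 37 C, then given Ro20-1724 (0.1 mM final) and compounds for 10 min at room temperature. NKH477 (200nM) was then added for 30 min. cAMP was read by HTRF.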

For experiment [19] the target is unchanged. The experiment can be described thus: Dopamine D2 receptor (DRD2) small molecule antagonists, cell-based qHTS assay (AID 1963595; active = well fitted inhibition curve with a large enough effect in the signal ratio in the repeat runs, with a control signal flat; the % refers to the signal ratio). In a few lines: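 Antagonist mode in DRD2-HEK293 cells: after compound addition with 0.1 mM Ro20-1724, cells received quinpirole (12 nM) and NKH477 (200 nM) for 30 min at room temperature; HTRF cAMP read after 1 h detection.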

For experiment [20], the target named is Beta-2 adrenergic receptor (Homo sapiens) (UniProt P07550). In words: Adrenergic beta2 receptor (ADRB2) small molecule agonists, cell-based qHTS assay (AID 1963593).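 Note: CHO cells stably overexpressing human ADRB2.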 In a few lines:
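CHO cells stably over-expressing ADRB2 were plated overnight at 37C, then dosed with compounds plus a stimulation mix containing 100uM IBMX and 25uM Ro-20-1724 for 0.5hr at room temperature. cAMP was measured by HTRF competition, 1hr.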

Several values for one entry are separate records, joined by “and”; a condition that tells them apart may be missing. Equal entries are not always repeated. Records with an inconclusive call do not appear. Some structures have more than one record in an assay (separate samples or runs), and their calls can disagree. Activity calls are given as the source filed them. Unless noted, calls come from the whole dose curve.

KiSS-1 receptor (Homo sapiens), sequence (Q969F8 whole entry, looked up): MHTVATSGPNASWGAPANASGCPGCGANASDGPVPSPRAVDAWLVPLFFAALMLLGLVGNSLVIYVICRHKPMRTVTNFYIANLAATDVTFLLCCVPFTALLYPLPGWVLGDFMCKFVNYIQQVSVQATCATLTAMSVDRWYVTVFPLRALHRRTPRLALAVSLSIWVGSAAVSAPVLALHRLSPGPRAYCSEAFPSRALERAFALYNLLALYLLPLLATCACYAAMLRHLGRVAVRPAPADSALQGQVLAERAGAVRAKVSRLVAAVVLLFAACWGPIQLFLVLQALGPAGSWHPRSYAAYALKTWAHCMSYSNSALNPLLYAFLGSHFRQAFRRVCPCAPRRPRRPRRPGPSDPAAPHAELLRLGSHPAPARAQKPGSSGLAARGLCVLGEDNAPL
Beta-2 adrenergic receptor (Homo sapiens), sequence (P07550 whole entry, looked up): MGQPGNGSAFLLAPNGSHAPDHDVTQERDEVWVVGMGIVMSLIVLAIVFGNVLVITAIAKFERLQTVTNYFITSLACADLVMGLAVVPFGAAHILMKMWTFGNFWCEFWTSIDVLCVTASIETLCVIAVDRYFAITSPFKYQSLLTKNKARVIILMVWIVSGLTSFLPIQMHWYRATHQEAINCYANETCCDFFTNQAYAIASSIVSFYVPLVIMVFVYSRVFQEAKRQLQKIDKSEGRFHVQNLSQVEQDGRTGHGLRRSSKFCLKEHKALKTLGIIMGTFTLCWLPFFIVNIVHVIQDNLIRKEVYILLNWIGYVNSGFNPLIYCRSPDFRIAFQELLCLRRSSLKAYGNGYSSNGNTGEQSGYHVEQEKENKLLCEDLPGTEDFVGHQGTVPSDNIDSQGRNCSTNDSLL
Muscarinic acetylcholine receptor M1 (Homo sapiens), sequence (P11229 whole entry, looked up): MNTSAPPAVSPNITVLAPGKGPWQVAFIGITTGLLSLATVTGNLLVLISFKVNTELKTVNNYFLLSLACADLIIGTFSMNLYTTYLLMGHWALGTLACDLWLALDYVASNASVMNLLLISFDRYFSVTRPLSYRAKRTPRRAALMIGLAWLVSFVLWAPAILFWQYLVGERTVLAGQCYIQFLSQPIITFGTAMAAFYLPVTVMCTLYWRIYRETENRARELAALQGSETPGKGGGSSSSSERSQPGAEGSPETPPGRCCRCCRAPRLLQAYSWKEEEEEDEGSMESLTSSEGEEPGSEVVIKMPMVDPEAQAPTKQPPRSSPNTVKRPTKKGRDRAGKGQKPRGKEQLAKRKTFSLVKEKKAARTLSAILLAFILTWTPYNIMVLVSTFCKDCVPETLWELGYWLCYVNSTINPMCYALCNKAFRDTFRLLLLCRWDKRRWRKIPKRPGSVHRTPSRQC
D(2) dopamine receptor (Homo sapiens), sequence (P14416 whole entry, looked up): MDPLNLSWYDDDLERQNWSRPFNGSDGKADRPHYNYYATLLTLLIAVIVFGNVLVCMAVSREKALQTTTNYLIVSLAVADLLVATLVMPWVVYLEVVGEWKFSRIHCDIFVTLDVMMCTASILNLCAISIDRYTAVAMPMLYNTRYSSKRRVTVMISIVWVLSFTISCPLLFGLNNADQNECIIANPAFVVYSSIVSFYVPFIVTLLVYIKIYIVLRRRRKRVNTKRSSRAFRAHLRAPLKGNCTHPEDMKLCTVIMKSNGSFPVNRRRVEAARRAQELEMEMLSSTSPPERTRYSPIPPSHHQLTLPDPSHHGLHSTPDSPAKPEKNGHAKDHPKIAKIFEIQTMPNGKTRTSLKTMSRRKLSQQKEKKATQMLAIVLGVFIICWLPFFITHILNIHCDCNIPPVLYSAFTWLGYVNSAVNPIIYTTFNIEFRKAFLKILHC
Gonadotropin-releasing hormone receptor (Homo sapiens), sequence (P30968 whole entry, looked up): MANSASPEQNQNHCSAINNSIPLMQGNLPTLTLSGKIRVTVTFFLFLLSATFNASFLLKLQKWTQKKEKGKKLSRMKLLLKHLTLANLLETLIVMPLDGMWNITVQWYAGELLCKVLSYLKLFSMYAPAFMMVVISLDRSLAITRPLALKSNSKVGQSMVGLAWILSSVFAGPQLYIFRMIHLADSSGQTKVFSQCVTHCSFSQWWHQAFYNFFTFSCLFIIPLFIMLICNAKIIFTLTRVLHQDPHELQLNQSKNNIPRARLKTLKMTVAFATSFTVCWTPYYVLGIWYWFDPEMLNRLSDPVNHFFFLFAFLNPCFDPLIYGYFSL
5-hydroxytryptamine receptor 2A (Homo sapiens), sequence (P28223 whole entry, looked up): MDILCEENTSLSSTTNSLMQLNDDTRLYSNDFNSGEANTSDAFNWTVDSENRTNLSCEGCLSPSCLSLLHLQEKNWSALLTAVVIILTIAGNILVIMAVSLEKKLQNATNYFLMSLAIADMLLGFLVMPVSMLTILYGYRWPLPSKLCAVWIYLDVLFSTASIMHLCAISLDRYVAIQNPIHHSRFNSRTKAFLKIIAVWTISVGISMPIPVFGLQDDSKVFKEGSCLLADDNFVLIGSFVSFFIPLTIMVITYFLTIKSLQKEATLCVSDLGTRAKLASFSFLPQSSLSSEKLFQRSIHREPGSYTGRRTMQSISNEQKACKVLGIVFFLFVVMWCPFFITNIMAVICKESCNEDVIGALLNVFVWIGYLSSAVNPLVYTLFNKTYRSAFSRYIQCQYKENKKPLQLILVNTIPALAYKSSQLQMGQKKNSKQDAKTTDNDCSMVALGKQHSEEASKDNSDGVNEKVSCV

For `FC(F)(F)c1cccc(Cl)c1`, the Potency result in experiment [1], in [2], in experiment [3], in [4], in experiment [5] and in [6] was “inactive” each time. Besides, the Potency result in [7], in experiment [8], in [9], in experiment [10], in [11] and in experiment [12] was “inactive” each time. For the same molecule, the Potency result in experiment [13], in experiment [14], in experiment [15], in [16], in [17] and in experiment [18] was “inactive” in each case. Moreover, the Potency result in [19] was “inactive”.

As to `CC(=O)/C=C/C1C(C)=CCCC1(C)C` (stereo unspecified), the Potency entry in [1], in [2], in [3], in [4], in experiment [5] and in experiment [7] was “inactive” in each case. The Potency entry in experiment [8], in [9], in [11], in experiment [12], in experiment [13] and in experiment [14] was “inactive” throughout. The Potency entry in experiment [15], in [16], in [17], in [20], in [18] and in [19] was “inactive” throughout.

Consider `CCCCCCCCCCCCOCCO`, for which the Potency result in experiment [1], in experiment [3], in experiment [4], in experiment [5], in experiment [8] and in experiment [9] was “inactive” each time. The Potency entry in experiment [11], in experiment [12], in experiment [13], in experiment [14], in experiment [15] and in experiment [16] was “inactive” in each case. Moreover, the Potency entry in [20], in experiment [18] and in experiment [19] was “inactive” in each case. Besides, the Potency in experiment [2] is 27.3 µM (active); in experiment [7] it was 20.4 µM (active) and inactive.

`CC/C=C\C/C=C\C/C=C\CCCCCCCC(=O)O`: the Potency result in [1], in [3], in experiment [4], in [5], in [8] and in [9] was “inactive” each time. Also, the Potency entry in experiment [11], in experiment [12], in experiment [13], in experiment [14], in experiment [17] and in experiment [20] was “inactive” in each case. Moreover, the Potency entry in experiment [18] and in experiment [19] was “inactive” throughout. The Potency in [2] was 60.6 µM (active) and 54.5 µM (active); in experiment [7], “inactive and 20.4 µM (active)”.

Consider `N[C@@H](Cc1c[nH]c2ccc(O)cc12)C(=O)O`, for which the Potency result in experiment [1], in experiment [2], in experiment [3], in experiment [4], in experiment [5] and in experiment [7] was “inactive” throughout. Moreover, the Potency entry in experiment [8], in experiment [9], in experiment [13], in [14], in experiment [15] and in experiment [17] was “inactive” each time. Also, the Potency result in [18] was “inactive”. Besides, the Potency in experiment [11] was 364 nM (active) and 6.5 µM (active); in experiment [12] it was 599 nM (active) and 8.49 µM (active).

Regarding `Cc1cccc(C)c1[N+](=O)[O-]`, the Potency entry in [1], in [2], in experiment [3], in experiment [4], in experiment [5] and in experiment [7] was “inactive” each time. The Potency result in [8], in experiment [9], in experiment [11], in experiment [12], in experiment [13] and in experiment [14] was “inactive” each time. Besides, the Potency entry in experiment [15], in experiment [16], in experiment [17], in [20], in experiment [18] and in experiment [19] was “inactive” throughout.

As for `CS(=O)(=O)c1ccc(Cl)cc1`, the Potency result in experiment [1], in experiment [2], in experiment [3], in experiment [4], in [5] and in experiment [7] was “inactive” each time. In addition, the Potency entry in experiment [8], in [9], in experiment [11], in experiment [12], in [13] and in [14] was “inactive” each time. Further, the Potency entry in [15], in experiment [16], in experiment [17], in experiment [18] and in experiment [19] was “inactive” each time.

On to `c1cc(C(c2ccc(OCC3CO3)cc2)C(c2ccc(OCC3CO3)cc2)c2ccc(OCC3CO3)cc2)ccc1OCC1CO1` (stereo unspecified), for which the Potency result in [1], in [3], in [4], in experiment [5], in experiment [7] and in [8] was “inactive” each time. Also, the Potency result in experiment [9], in experiment [11], in experiment [12], in [13], in experiment [14] and in experiment [17] was “inactive” each time. Moreover, the Potency entry in experiment [20], in experiment [18] and in experiment [19] was “inactive” each time. Also, the Potency in experiment [2] is 22.5 µM (active) and 21.7 µM (active).
